# Source: the supplement of paper PMC3414501
# Structures can show the parent of a compound that is named as a salt.
# Assays:
# [1] = tested on: S. cerevisiae SK1 pCDA2-eGFP (USY613), sporulating; experiment: CDA2-GFP sporulation assay sensitivity score (z-score vs DMSO controls); higher = stronger inhibition of sporulation, active = hit call of the paper;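 also: active if sensitivity score above 5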
# [2] = tested on: S. cerevisiae AD1-9 (efflux-pump deficient), vegetative growth in YPD; experiment: growth sensitivity score (doubling time z-score vs DMSO controls); higher = slower growth, strongly negative scores also mark growth inhibition (complete suppression), active = hit call of the paper
# Procedure, shortened: (§1)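 Rich medium in microtiter plates was seeded with Saccharomyces cerevisiae strains BY4741 and AD1-9 at an OD600 of 0.065, and compounds were added as a 1:100 dilution of DMSO stock. A Tecan GENios reader recorded optical density every 15 min for 24 hours, with eight solvent-only wells in each experiment. Average doubling time was the time to reach a set generation point divided by generation number. The growth sensitivity score was the compound mean minus the solvent-only mean, divided by the solvent-only standard deviation.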
# [3] = tested on: S. cerevisiae BY4741 (wild-type), vegetative growth in YPD; experiment: as above
# Procedure, shortened: as §1
# [4] = stock concentration (mM, diluted 1:100): 10
# [5] = stock concentration (mM, diluted 1:100): 7.6
# [6] = stock concentration (mM, diluted 1:100): 8.7
# [7] = stock concentration (mM, diluted 1:100): 9
# [8] = stock concentration (mM, diluted 1:100): 9.8
# [9] = stock concentration (mM, diluted 1:100): 19.9
smiles,measurement,setting,value
Oc1ccc2c3c1O[C@H]1c4[nH]c5ccccc5c4C[C@@]4(O)[C@@H](C2)N(CC2CC2)CC[C@]314 [Naltrindole],CDA2-GFP sporulation assay sensitivity score,[1]; [4],3.11 (inactive)
same,growth sensitivity score,[2]; [4],-3.12
same,growth sensitivity score,[3]; [4],-1.11 (inactive)
CN1C(=O)CN=C(c2ccccc2)c2cc([N+](=O)[O-])ccc21 [Nimetazepam],CDA2-GFP sporulation assay sensitivity score,[1]; [4],-0.53 (inactive)
same,growth sensitivity score,[2]; [4],0.79 (inactive)
same,growth sensitivity score,[3]; [4],-0.45 (inactive)
C[C@]12CC[C@H]3[C@@H](CCC4=CC(=O)CC[C@@]43C)[C@@H]1CC[C@@H]2O [Testosterone],CDA2-GFP sporulation assay sensitivity score,[1]; [4],21.1 (active)
same,growth sensitivity score,[2]; [4],44.5 (active)
same,growth sensitivity score,[3]; [4],4.61 (active)
CN1CC[C@]23CCCC[C@H]2[C@H]1Cc1ccc(O)cc13 [Levorphanol tartrate],CDA2-GFP sporulation assay sensitivity score,[1]; [5],-2.67 (inactive)
same,growth sensitivity score,[2]; [5],-1.11 (inactive)
same,growth sensitivity score,[3]; [5],-0.24 (inactive)
CC(NC(C)(C)C)C(=O)c1cccc(Cl)c1 (centres undefined) [Bupropion hydrochloride],CDA2-GFP sporulation assay sensitivity score,[1]; [6],3.2 (inactive)
same,growth sensitivity score,[2]; [6],-0.08 (inactive)
same,growth sensitivity score,[3]; [6],-0.87 (inactive)
Cc1ncc2n1-c1ccc(Cl)cc1C(c1ccccc1F)=NC2 [Midazolam hydrochloride],CDA2-GFP sporulation assay sensitivity score,[1]; [7],6.54 (active)
same,growth sensitivity score,[2]; [7],12.1 (active)
same,growth sensitivity score,[3]; [7],0.95 (inactive)
CN1CC[C@]2(c3cccc(O)c3)Cc3nc4ccccc4cc3C[C@H]2C1,CDA2-GFP sporulation assay sensitivity score,[1]; [8],5.85 (inactive)
same,growth sensitivity score,[2]; [8],-2.02
same,growth sensitivity score,[3]; [8],0.13 (inactive)
Cc1ccc(-c2nc3ccc(C)cn3c2CC(=O)N(C)C)cc1 [Zolpidem tartrate],CDA2-GFP sporulation assay sensitivity score,[1]; [9],1.79 (inactive)
same,growth sensitivity score,[2]; [9],-1.48 (inactive)
same,growth sensitivity score,[3]; [9],-0.6 (inactive)
